Source: PubChem BioAssay (NCI)
Values joined by “and” are separate entries in the source; they are usually repeats but may differ in a detail not shown here. Equal values may be shown once. This is part of a sample that, as a whole, favours compounds with a hit. Of some 83,000 tested, about 20% had one in any assay.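 Activity criterion: percent growth below 10, measured after cells in 96-well plates were exposed to a single compound concentration for 48 hours.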 Unmarked numbers belong to inactive results. Active and inactive are the calls of the source.

Tests used:
Assay in all cases: NCI-60 one-dose screen, 48 h (100 = growth as untreated, 0 = no growth, -100 = all killed)
Conditions in all cases: 10 µM unless noted
HCT-15 colon = system: HCT-15 colon
HT29 colon = system: HT29 colon
SNB-75 CNS = system: SNB-75 CNS
SNB-19 CNS = system: SNB-19 CNS
U251 CNS = system: U251 CNS
PC-3 prostate = system: PC-3 prostate
SK-MEL-5 melanoma = system: SK-MEL-5 melanoma
UACC-62 melanoma = system: UACC-62 melanoma
LOX IMVI melanoma = system: LOX IMVI melanoma
SK-MEL-28 melanoma = system: SK-MEL-28 melanoma

SMILES | growth (HCT-15 colon) | growth (HT29 colon) | growth (SNB-75 CNS) | growth (SNB-19 CNS) | growth (U251 CNS) | growth (PC-3 prostate) | growth (SK-MEL-5 melanoma) | growth (UACC-62 melanoma) | growth (LOX IMVI melanoma) | growth (SK-MEL-28 melanoma)
O=C(N/N=C/c1ccc(B(O)O)s1)c1[nH]c2ccc(Br)cc2c1-c1ccccc1 | -92.4% (active) | -63.3% (active) | -72.7% (active) | -97.3% (active) | -79.8% (active) | -9.11% (active) | -95.3% (active) | -99.5% (active) | -99.3% (active) | -93.3% (active)
O=C(c1ccc(O)cc1)C1[C@H](c2ccc(Cl)cc2)[C@@H](c2ccccc2)NC12C(=O)Nc1ccccc12 (stereo not given in full) | -70.8% (active) | -66.3% (active) | 43.5% | 13.2% | -0.272% (active) | 1.61% (active) | -92.9% (active) | -22.4% (active) | -100% (active) | 17.9%
Oc1ccc(Cl)c(Nc2ncnc3c2cnn3CC(Cl)c2ccc(Br)cc2)c1 (stereo not given) | 37.9% | 57.2% | 3.71% (active) | 57.4% | 53.5% | 44.5% | 48.8% | 55.6% | 0.654% (active) | 78.4%
O=C(N/N=C/c1ccsc1)c1[nH]c2ccc(Br)cc2c1-c1ccccc1 | -62.8% (active) | -62.8% (active) | -32.3% (active) | -41.5% (active) | -89.1% (active) | -26.1% (active) | -97.2% (active) | -91.6% (active) | -100% (active) | -87.4% (active)
COc1ccc(-n2c(NC(=O)N3CCN(C)CC3)c(C#N)c3ccccc32)cc1 | 57.5% | 84.2% | -4.12% (active) | 52.9% | 41.9% | 58.2% | 37.4% | 50.9% | 9.35% (active) | 68.8%
O=C1c2cccc3c(N4CCN(Cc5ccccc5)CC4)ccc(c23)C(=O)N1c1cccc(-c2nn(-c3ccccc3)cc2-c2nc3ccccc3s2)c1 | 110% | 115% | 84.3% | 103% | 106% | 88.1% | 102% | 94.6% | 97.9% | 106%
O=C(NNC(=S)NC(=O)c1ccccc1)c1ccc(OCc2nc3ccc(Cl)cc3[nH]2)cc1 | -75.1% (active) | -6.38% (active) | -17.8% (active) | -12.9% (active) | -71.4% (active) | 2.48% (active) | -73.4% (active) | -88.4% (active) | -92.2% (active) | -82.7% (active)
COc1ccc2nc(NC(=O)c3ccc(N(C)C)cc3)sc2c1 | 59.4% | 100% | 101% | 84.4% | 93.5% | 71.3% | 55.7% | 69.9% | 87% | 95%
COc1c(B(O)O)cc(F)cc1-c1nc2ccc3[nH]ncc3c2c2c1COCC2 | 99.4% | 74.2% | 0.778% (active) | 32.7% | 45.4% | 83.1% | 64.6% | 68.2% | 24.2% | 61.9%
CN(C)c1ccc(/C=C/c2n(Cc3ccc4ccccc4c3)c3ccccc3[n+]2Cc2ccc3ccccc3c2)cc1 | -84.4% (active) | -31.6% (active) | -84.3% (active) | -92.5% (active) | -67.5% (active) | -50.9% (active) | -92.2% (active) | -93.3% (active) | -95.7% (active) | -76% (active)
COc1c(B(O)O)cccc1-c1nc2ccc3cn[nH]c3c2c2c1CCCC2 | 54.9% | 85.8% | -17.7% (active) | 54.9% | 48.1% | 60% | 53.4% | 52.1% | 41.3% | 86.6%
Nc1cccc(-n2c(COc3ccc(I)cc3)nc3ccccc32)c1 | 74.6% and 104% | 78.7% and 114% | 52.9% and 91.4% | 93.5% and 98.6% | 84.8% and 101% | 63.9% and 104% | 60% and 99.8% | 57.6% and 92.2% | 80% and 101% | 98.9% and 98.7%
Nc1cc2ccccc2c(=O)n1NC(=O)c1ccc(Br)cc1 | 99.4% | 118% | 58.4% | 84.5% | 96.1% | 95.3% | 88.1% | 80.6% | 84.2% | 88%
COc1ccc2c(c1)N=c1c-2cc2c(O)[nH]c(=S)n2c1=O | 27.3% | 12.3% | 6.9% (active) | 59.8% | 30.9% | 37.7% | 13.5% | 34.4% | 32.6% | 72.6%
COc1cc(/C=N/NC(=O)c2ccc(OCc3nc4ccc(C)cc4[nH]3)cc2)cc(OC)c1OC | 38.9% | 18.9% | 135% | 66.2% | 29% | 49.7% | 18.3% | 29.9% | 40.4% | 39.4%
FC(F)(F)c1cc2c(Cl)ncnc2n1CCN1CCCCC1 | -30.7% (active) | 56.2% | 13.6% | -35.3% (active) | 81.8% | 55.8% | 83.2% | 50.8% | -88.8% (active) | 52.5%
O=C(NN1C(=O)/C(=C/C=C/c2ccc([N+](=O)[O-])o2)SC1=S)c1ccncc1 | -78.9% (active) | -67.2% (active) | -38.6% (active) | -96.8% (active) | -91.2% (active) | -63% (active) | -99.5% (active) | -100% (active) | -94% (active) | -88.9% (active)
O=C(COc1ccc(/C=C2/C(=O)Nc3ccc(Cl)cc32)cc1)Nc1ccc(Br)cc1 | -23% (active) | -51.3% (active) | -57% (active) | 5.08% (active) | -88.4% (active) | -38.9% (active) | -14.8% (active) | 0.1% (active) | -89.4% (active) | -26.7% (active)
Nc1nc(-c2ccccc2)c(N=Nc2ccc(Cl)cc2Cl)s1 | -86% (active) | -60.4% (active) | -36.5% (active) | -18.1% (active) | -10.7% (active) | -1.78% (active) | -99.2% (active) | -49.5% (active) | -99.5% (active) | -55.8% (active)
Nc1ccc(-c2ccc3ncnc(N4CCc5cc(F)c(Cl)cc54)c3c2)cn1 | 24.8% | 25.9% | -4.49% (active) | 39.3% | 43.8% | 19% | 16.6% | 15% | 18.7% | 41.4%
COc1ccc(-c2nnc3c(/C=C/c4ccc(Br)cc4)nc4ccccc4n23)cc1 | -60.7% (active) | -34.1% (active) | 83.4% | 86.3% | 68.4% | 86.4% | 49.4% | 40.8% | -87.9% (active) | 72.4%
O=C(N/N=C/c1occc1Br)c1[nH]c2ccc(Br)cc2c1-c1ccccc1 | -78% (active) | -68.7% (active) | -78.2% (active) | -97.1% (active) | -82.6% (active) | -51.3% (active) | -97.6% (active) | -95% (active) | -100% (active) | -96.5% (active)
CNc1nc2ccccc2n2c(-c3ccc(O)c(O)c3)cnc12 | 5.19% (active) | 2.27% (active) | -15.5% (active) | 27.5% | 6.12% (active) | 31.7% | -23.6% (active) | 4.77% (active) | 5.44% (active) | 23.3%
O=C1/C(=C/c2cccc3c2OCO3)Cc2c(F)cc(Br)cc21 | 102% | 118% | 97.1% | 103% | 105% | 107% | 101% | 91.8% | 99.8% | 115%
O=C1Nc2cc(-c3ccc(NS(=O)(=O)c4ccc(C(F)(F)F)cc4)cc3)ccc2/C1=C/c1ccc[nH]1 | 15.8% | 12.2% | 18.6% | 69.9% | 41.1% | 31.2% | 42.7% | 30.5% | 46.1% | 47.4%
O=C1/C(=C/C=C/c2ccco2)SC(=S)N1CC(=S)C1C=CS(=O)(=O)C1 (stereo not given) | 75.6% | 109% | 93.5% | 95.2% | 88.7% | 96.7% | 86.8% | 74.4% | 66.7% | 93.9%
